Assay results from PubChem BioAssay AID1159580 (chemical genetic matrix, 2015).
The campaign covered roughly 5,500 compounds. About 2,000 (36%) were called active. Another 18% or so got no clear call; they are omitted. Rule as the data show it: active = normalized growth mostly below about 0.91 (no sharp cut-off); inconclusive = no clear call, values can overlap the other calls; inactive = mostly above about 0.92. The list shows a part of the results.

Test: chemical genetic growth profiling, strain panel (AID 1159580);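 also: tested at 20 µM; growth read once vehicle control cultures reached saturation at 30 °C; 1 = growth at the plate median or of vehicle wells; lower values mean less growth of the strain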
Conditions: S. cerevisiae deletion strains, growth OD

Measured: normalized growth

COc1cc(C(O)CN)ccc1O (stereo unspecified)
inactive: locus YAL040C, strain CLN3, active compounds read low 1.01 | locus YCL061C, strain MRC1 (second series), active compounds read low 1.01 | locus YDR363W, strain ESC2, active compounds read low 1.02 | locus YER002W, strain NOP16, active compounds read low 1.04 | locus YGR229C, strain SMI1, active compounds read low 1.01 | locus YMR263W, strain SAP30, active compounds read low 1.01 | locus YNL175C, strain NOP13, active compounds read low 1.02 | locus YNL197C, strain WHI3, active compounds read low 1.01 | locus YNL224C, strain SQS1, active compounds read low 1 | locus YOR083W, strain WHI5 (second series), active compounds read low 1.01 | locus YPL241C, strain CIN2, active compounds read low 1
